{
  "source": "patent US20050164186",
  "about": "“Alteration of restriction endonuclease specificity by genetic selection” (published 2005)",
  "target": "T1, BstYI NN1 (K133N/S172N) (Bacillus stearothermophilus, K133N,S172N)",
  "T1 chain": "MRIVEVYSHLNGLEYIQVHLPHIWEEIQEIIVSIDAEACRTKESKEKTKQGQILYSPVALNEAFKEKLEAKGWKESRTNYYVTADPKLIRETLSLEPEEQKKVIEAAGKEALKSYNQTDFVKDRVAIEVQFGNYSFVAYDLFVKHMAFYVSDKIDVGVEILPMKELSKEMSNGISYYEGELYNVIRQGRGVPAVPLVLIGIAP",
  "test": "cleavage_in_vitro; 60 C",
  "details": "label: radiolabel; dsDNA, one strand shown",
  "data": [
    {"sequence": "AGATCC", "values": [
      {"measurement": "cleavage activity", "value": 7, "unit": "fold lower than AGATCT"}
    ]}
  ]
}
